# Screening results (PubChem)
# The list is not random: actives were taken first. Their share in the collection is about 3.4%.
# p47phox inh: p47phox (human) inhibition; p47phox/p22phox peptide binding, fluorescence polarization, 2 h; inhibition, % at 24.7 µM; hit rate 0.53% among 220,000;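 active = inhibition above about 30%, limit read from the data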;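 note: 0% = p47phox with labelled peptide and 100% = labelled peptide alone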
# Target sequence (P14598 whole entry, looked up): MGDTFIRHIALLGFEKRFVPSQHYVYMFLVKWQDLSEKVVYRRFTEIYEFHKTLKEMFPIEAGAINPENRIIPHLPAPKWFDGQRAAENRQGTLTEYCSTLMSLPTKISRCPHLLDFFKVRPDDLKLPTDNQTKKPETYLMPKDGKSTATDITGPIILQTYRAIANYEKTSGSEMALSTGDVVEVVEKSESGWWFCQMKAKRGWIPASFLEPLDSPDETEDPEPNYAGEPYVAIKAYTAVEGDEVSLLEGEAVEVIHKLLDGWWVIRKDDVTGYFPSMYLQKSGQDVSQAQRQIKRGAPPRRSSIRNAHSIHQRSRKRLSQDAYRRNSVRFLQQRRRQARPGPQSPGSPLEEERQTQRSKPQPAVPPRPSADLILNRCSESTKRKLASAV
# Mcl-1 Bim block: disrupts Bim peptide binding to human Mcl-1; Q07820; Bead-based flow cytometry, Bim peptide-Mcl-1 binding; inhibition, % at 10 µM; hit rate 0.1% among 190,000; in the data active = inhibition above about 40%;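 note: 0% = no compound tracer wells and 100% = peptide blocker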
# 14-3-3 Bad PPI: disrupts binding of bovine 14-3-3 zeta to phospho-Bad peptide; hit rate 0.71% among 220,000; P63103; inhibition, % at 21.7 µM; TR-FRET 14-3-3zeta/Dy647-pBad peptide displacement, 1 h;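 active = inhibition above about 70%, limit read from the data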;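 note: 0% = full 14-3-3 plus peptide FRET controls and 100% = background without 14-3-3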
# Calpain2 inh: blocks pig calpain II enzyme activity; purified calpain II, fluorogenic peptide substrate, 30 min; inhibition, % at 16 µM; hit rate 0.37% among 220,000; AID 1236;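 active = inhibition above about 50%, limit read from the data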
# Mcl1 Noxa PPI: Mcl-1/Noxa interaction inhibition; Q07820; TR-FRET Mcl-1/Noxa peptide binding, 2 h; inhibition, % at 21.7 µM; hit rate 1.5% among 220,000;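 active = compounds that cut the protein-peptide binding signal by more than 50% relative to plate controls in a single-dose test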;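 note: His-tagged Mcl-1 with rhodamine Noxa BH3 peptide and terbium anti-His antibody; 0% = Mcl-1 plus Noxa peptide wells and 100% = peptide-only wells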
# Mcl1-Bid inh: disrupts binding of human Mcl-1 to Bid peptide; Q07820; TR-FRET Mcl-1/Bid-Dy647 peptide binding, 1536-well; inhibition, % at 21.7 µM; hit rate 0.97% among 220,000; AID 1021;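 active = compounds that cut the binding signal by more than half at the single screening dose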;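 note: His-tagged Mcl-1 with europium anti-His antibody binding Bid BH3 peptide; 0% = Mcl-1 plus peptide wells and 100% = peptide-only wells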
# * = called active by the depositor; · = no result shown.
SMILES,p47phox inh,Mcl-1 Bim block,14-3-3 Bad PPI,Calpain2 inh,Mcl1 Noxa PPI,Mcl1-Bid inh
CN(CCOc1ccc(NS(C)(=O)=O)cc1)CCc1ccc(NS(C)(=O)=O)cc1,-10,1,0,12,1,84*
N/C(CS(=O)(=O)c1ccc(F)cc1)=N\O,-1,·,1,-26,-6,78*
O=C(Nc1nc2ccccc2n1Cc1ccccc1)c1ccc(COc2ccccc2[N+](=O)[O-])o1,-1,2,0,19,14,18
O=C(Nc1ccc([N+](=O)[O-])cc1)Nc1ccc(OC(F)F)c(Cl)c1,-45,-3,3,29,52*,6
Cc1ccc(NC(=O)O/N=C/c2c(C)nn(C(C)(C)C)c2C)cc1Cl,132*,·,-2,12,9,-1
COC(=O)CS(=O)(=O)c1ccc(C)cc1,-4,0,-3,-17,8,-12
Clc1ccccc1N=C1NN=C(c2cccs2)CS1,-22,-1,-22,-3,-40,-20
COc1cc(/C=N/NC(=O)c2ccc(CSc3nncn3C)cc2)cc(OC)c1O,-13,0,-12,-22,55*,-34
O=C(c1ccc(COc2ccc(Cl)cc2)cc1)N1CCCCC1,-13,0,-7,58*,23,-3
CC(C)N1CCN(C2CSCCSC2)CC1CCO (stereo unspecified),-7,·,-4,-21,1,-63
CC1CCC(N2CCNCC2)CC1 (stereo unspecified),-1,-2,-2,-29,32,0
O=C(O)C[C@@H]1C(=O)O[C@@H]2C(COC(=O)c3cc(O)c(O)c(O)c3)O[C@@H](OC(=O)c3cc(O)c(O)c(O)c3)[C@@H](OC(=O)c3cc(O)c(O)c4c3[C@H]1[C@H](O)C(=O)O4)[C@H]2OC(=O)c1cc(O)c(O)c(O)c1 (stereo partly specified),-70,·,81*,15,100*,76*
COc1ccc(/C=N/NC(=O)c2ccc(O)cc2O)cc1CSc1ccccn1,-36,0,8,-15,98*,-20
O=C(CN1CCN(c2ccc(F)cc2)CC1)NCC1CCCO1 (stereo unspecified),-6,-5,-10,3,7,-79
O=C(NCc1ccccc1)c1ccc2c(=O)[nH]c3c(C(=O)NCC4CCCO4)sc(=S)n3c2c1 (stereo unspecified),-39,0,-17,-76,64*,-35
COc1ccc(CC(=O)NCCC(C)C)cc1S(=O)(=O)N1CCOCC1,-6,-1,-14,-24,-6,-3
C/C(=N\Nc1ccc(C(=O)O)cc1)c1ccc2c(c1)Nc1ccccc1S2,-18,·,10,40,87*,57*
O=c1ccc(Oc2nc(N3CCCCC3)nc(N3CCCCC3)n2)n[nH]1,-1,1,74*,26,4,-41
CCOC(=O)C1CCN(Cc2ccc(Cl)c(Cl)c2)CC1,-12,-3,28,-26,20,10
CC(=O)Oc1ccc(C(c2ccc(OC(C)=O)cc2)c2ccccn2)cc1,-2,-2,-5,13,32,87*
N=C(N)SCP(=O)(c1ccccc1)c1ccccc1,-2,·,-1,-13,9,56*
O=C(CNc1ccc2ccccc2c1)N/N=C/c1cc2ccccc2nc1Cl,-14,-4,8,-80,-18,-123
O=S(=O)(c1cccc(S(=O)(=O)N2CCC(Cc3ccccc3)CC2)c1)N1CCOCC1,1,-4,-5,17,20,4
O=C(Cn1[nH]c(=O)c2ccccc2c1=O)OCC(=O)N1CCc2ccccc2C1,5,0,-9,12,3,83*
COC(=O)/C(=C/c1cn(C(C)=O)c2ccccc12)[N+](=O)[O-],0,·,-3,7,61*,-8
SMILES,p47phox inh,Mcl-1 Bim block,14-3-3 Bad PPI,Calpain2 inh,Mcl1 Noxa PPI,Mcl1-Bid inh
CC(C)(C)Cc1nnc(NC(=O)Cc2cccs2)s1,-32,-6,34,-91,60*,-30
COc1ccc(C(=O)O/N=C(\N)Cc2ccc([N+](=O)[O-])cc2)c(OC)c1,-8,·,-4,-8,-4,-17
O=C(Nc1ccc2c(c1)OCCO2)c1cccc2nc3ccccc3nc12,21,6,10,-53,62*,21
O=c1[nH]c2c(s1)C(c1cccnc1)C1C3CCC(C3)C1S2 (stereo unspecified),-9,·,2,17,-9,-47
COc1ccc(CCn2c(SCC(=O)Nc3cc(C)on3)nc3ccccc3c2=O)cc1OC,5,0,13,-52,11,4
CCCCn1c(SCC(=O)Nc2nnc(C)s2)nnc1-c1ccncc1,6,-3,-14,2,11,-17
COc1ccc(OC)c(Nc2ccc(Nc3cc(OC)ccc3OC)nn2)c1,6,-7,-7,-6,54*,-34
Cc1ccc(C2(CCNCc3ccc(N(C)C)cc3)CCOC(C(C)C)C2)cc1 (stereo unspecified),-8,0,-4,-16,56*,-35
Cn1c2c(c(=O)n(C)c1=O)C(CC(=O)Nc1ccccc1F)C(=O)N2 (stereo unspecified),-14,·,-4,8,15,-27
NS(=O)(=O)c1cccc(NC(=O)CN2CCC(Cc3ccccc3)CC2)c1,0,-6,2,78*,1,-9
COC(=O)CNC(=O)c1cccc(-c2ccc(OC)cc2)c1,5,1,0,12,-4,-9
CCc1c(C)sc(NC(=O)OC)c1C(=O)N1CCCCC1,37*,-5,-1,-29,16,8
CC(C)CN1CCC(C(=O)N2CCN(c3ccccc3F)CC2)CC1,-9,-5,38,-16,29,-5
COc1ccc(CCNC(=O)CN(c2ccc(OC)c(OC)c2)S(C)(=O)=O)cc1,7,-4,-2,-3,75*,-19
Cc1oc2c(O)c(O)ccc2c(=O)c1-c1ccccc1,0,·,-4,7,71*,-38
O=C(COc1cccc(F)c1)Nc1ccc2[nH]c(=O)[nH]c2c1,-6,2,-11,-20,-5,-43
CCOc1ccc(C(C)=O)cc1CN1C(=O)NC(C)(C2CC2)C1=O (stereo unspecified),-22,0,13,-12,-2,-10
N#Cc1cc2c(nc1SCC(=O)Nc1sc3c(c1C#N)CCC3)CCC2,-19,-1,-12,-77,7,-29
Nc1[nH]n(-c2ccccc2)c(=O)c1N=Nc1ccc2ncsc2c1,2,·,-3,-17,63*,-18
O=C(Nc1cccnc1)c1cccc(-c2cc3ccccc3oc2=O)c1,1,-1,78*,1,28,57*
COc1ccc(C(=O)/C=C/C(=O)N(Cc2ccccc2)C(C(=O)NC2CCCCC2)c2ccncc2)c(O)c1 (stereo unspecified),-7,0,-10,-15,16,-22
O=C(/C=C/c1ccc2c(c1)OCO2)Nc1nc2ccc(F)cc2s1,-5,·,27,13,71*,61*
